Screening results (PubChem)
The list is not random: actives were taken first. Their share in the collection is about 2%.
GC-B act: GC-B (human) receptor activation | P20594 | HEK293-GC-B cells, CNP EC30, cGMP TR-FRET; 0% at EC30 CNP, 100% saturating CNP | 370,000 tested, 0.11% active | AID 1920062 | activation, % at 10 µM;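 active = activation at 10 µM reaching about 35% in either raw or pattern-adjusted values, limit read from the data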
Target sequence (P20594 whole entry, looked up): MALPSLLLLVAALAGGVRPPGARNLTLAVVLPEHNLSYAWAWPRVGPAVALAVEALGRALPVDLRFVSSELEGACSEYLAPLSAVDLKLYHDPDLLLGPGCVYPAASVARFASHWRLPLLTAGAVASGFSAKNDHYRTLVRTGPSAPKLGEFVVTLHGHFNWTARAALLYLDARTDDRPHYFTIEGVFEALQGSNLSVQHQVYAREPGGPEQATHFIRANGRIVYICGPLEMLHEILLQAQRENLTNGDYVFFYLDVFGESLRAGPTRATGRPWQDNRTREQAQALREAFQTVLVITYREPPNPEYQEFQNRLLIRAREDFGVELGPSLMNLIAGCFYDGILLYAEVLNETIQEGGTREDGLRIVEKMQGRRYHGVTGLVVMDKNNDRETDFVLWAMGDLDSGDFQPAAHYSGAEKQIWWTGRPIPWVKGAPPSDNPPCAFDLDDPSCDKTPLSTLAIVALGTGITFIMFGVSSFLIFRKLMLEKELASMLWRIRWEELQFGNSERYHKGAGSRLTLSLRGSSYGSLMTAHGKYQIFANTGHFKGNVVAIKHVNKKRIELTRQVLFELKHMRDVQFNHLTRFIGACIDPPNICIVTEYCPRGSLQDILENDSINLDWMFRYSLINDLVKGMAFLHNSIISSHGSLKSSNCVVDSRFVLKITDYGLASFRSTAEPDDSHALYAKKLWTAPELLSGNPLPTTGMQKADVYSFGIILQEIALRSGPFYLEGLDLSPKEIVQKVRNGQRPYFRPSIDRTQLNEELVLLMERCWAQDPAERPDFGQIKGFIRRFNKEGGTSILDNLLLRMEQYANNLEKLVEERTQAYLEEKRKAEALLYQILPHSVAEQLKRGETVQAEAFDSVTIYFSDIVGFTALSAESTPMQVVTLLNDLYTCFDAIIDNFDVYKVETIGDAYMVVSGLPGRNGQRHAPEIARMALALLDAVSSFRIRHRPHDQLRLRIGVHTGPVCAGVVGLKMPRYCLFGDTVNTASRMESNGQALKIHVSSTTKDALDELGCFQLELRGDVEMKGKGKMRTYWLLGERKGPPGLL
ADAM10 inh: ADAM10 inhibition, QFRET primary screen. O14672. recombinant ADAM10, EDANS/DABCYL FRET peptide cleavage, 3 h. inhibition, % at 7 µM. 370,000 tested, 0.62% active;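 active = inhibition above a per-campaign cutoff equal to the mean of compounds falling between control-based bounds plus 3 SD, cut at about 20% in these data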
FAS-TE inh: inhibitors of human fatty acid synthase thioesterase domain. P49327. recombinant FAS-TE, OMFH fluorogenic substrate, fluorescence endpoint. inhibition, % at 15 µM. 360,000 tested, 0.67% active. AID 602261;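 active = compounds whose normalised, plate-corrected inhibition of enzyme fluorescence in the single-dose primary screen is 50% or more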
ADAM17 inh: inhibitors of human ADAM17. 370,000 tested, 0.83% active. recombinant ADAM17, EDANS/DABCYL FRET peptide cleavage. inhibition, % at 6.95 µM;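 active = inhibition above the mean of compounds lying between control limits plus 3 SD, set per campaign, cut at about 8.5% in these data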
GC-A act: GC-A (human) enzyme activation; P16066; 370,000 tested, 0.14% active; AID 1671463; activation, % at 10 µM; HEK293 GC-A cells, cGMP TR-FRET, EC30 ANP; 0% at EC30 ANP, 100% saturating ANP; in the data active = activation above about 40%
ADAM10 confirm: human ADAM10 inhibition, confirmation; shares compounds with ADAM10 inh; ADAM10 QFRET peptide cleavage, EDANS fluorescence; inhibition, % at 6.95 µM; 2,100 tested, 1% active; AID 743208;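 active = inhibition above about 20% chosen separately for each screening run, limit read from the data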
ADAM17 ctr: inhibits human ADAM17 in ADAM10 exosite counter-screen. AID 743214. ADAM17 QFRET peptide cleavage, EDANS fluorescence. shares compounds with ADAM10 inh. inhibition, % at 6.95 µM. 2,100 tested, 0.5% active;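 active = mean triplicate inhibition above the solvent-only control wells' mean plus 3 SD, cut at about 12% in these data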
Large screens that a line does not name were inactive (follow-up assays come after a bar, where shown).

O=C(CCc1ccc(S(=O)(=O)NCCc2ccccc2)cc1)N1CCN(Cc2ccc3c(c2)OCO3)CC1	ADAM10 inh 21.2 | ADAM10 confirm inactive | ADAM17 ctr inactive
CCOC(=O)c1cccc(NC(=O)CN(C)S(=O)(=O)c2ccc(F)cc2)c1	none (no result: FAS-TE inh)
COc1ccc(S(=O)(=O)NC(C)C(=O)Nc2cccc(C(C)=O)c2)cc1 (centres undefined)	ADAM10 inh 31.0 | ADAM10 confirm inactive | ADAM17 ctr inactive
CCCCCCNC(=O)C1CSCCS(=O)(=O)N1Cc1ccc(C)cc1 (centres undefined)	none (no result: FAS-TE inh)
CCCSc1ncc(Cl)c(C(=O)Nc2ccc(S(=O)(=O)N3CC(C)OC(C)C3)cc2)n1 (centres undefined)	ADAM10 inh 20 | ADAM10 confirm inactive | ADAM17 ctr inactive
Cc1ccc(NC(=O)CN(C)C(=O)Cc2ccc(Cl)cc2Cl)cc1	ADAM10 inh 30 | ADAM10 confirm inactive | ADAM17 ctr inactive
O=C(O)c1cc2ccccc2cn1	none
COC(=O)[C@]12C[C@H](CC(=O)NCc3ccc(OC)c(OC)c3)C(=O)N(Cc3cccc4ccccc34)C1=C[C@H](C1CCCC1)O[C@@H]2C	ADAM10 inh 24.1 (no result: FAS-TE inh) | ADAM10 confirm inactive | ADAM17 ctr inactive
COc1ccc(OC)c(NC(=S)NCc2ccccc2OC)c1	none
CNC(=S)N/N=C/c1cn(CCOc2ccc(OC)cc2)c2ccccc12	ADAM10 inh 20 | ADAM10 confirm inactive | ADAM17 ctr inactive
O=C(CCc1ccccc1)N[C@H]1[C@H](OC(=O)c2ccco2)CCC[C@@]12C(=O)N(Cc1ccccc1)c1ccccc12	ADAM10 inh 21.2 (no result: FAS-TE inh) | ADAM10 confirm inactive | ADAM17 ctr inactive
COc1cccc(-c2csc(NC(=O)Nc3ccccc3)n2)c1	ADAM10 inh 25 | ADAM10 confirm inactive | ADAM17 ctr inactive
COc1ccccc1NS(=O)(=O)c1cc(N/C(=N/S(=O)(=O)c2ccccc2)c2ccc(F)cc2)ccc1Cl	none
CC(C)C[C@H]1COc2cccc(F)c2S(=O)(=O)N1Cc1cn(Cc2ccco2)nn1	none (no result: FAS-TE inh)
COc1cc(C(=O)NC2CCCCN(C(C)C)C2=O)cc(OC)c1OC (centres undefined)	none (no result: FAS-TE inh)
O=C(NC1=NC2(C=C3CCCCC3n3c(=O)n(-c4ccccc4)c(=O)n32)CN1CC1CC1)c1ccccc1 (centres undefined)	none (no result: FAS-TE inh)
Cn1c(SCC2CCC2)nnc1-c1ccco1	none (no result: FAS-TE inh)
N#CCC(CNc1ncc(C(F)(F)F)cc1Cl)OC(=O)c1cccc([N+](=O)[O-])c1 (centres undefined)	ADAM10 inh 20.6 | ADAM10 confirm inactive | ADAM17 ctr inactive
Cc1ccc(OCCNC(=O)c2cccc(S(=O)(=O)NCc3ccccc3)c2)cc1	ADAM10 inh 20.6 | ADAM10 confirm inactive | ADAM17 ctr inactive
CCOC(=O)c1[nH]c(C)c(C(=O)NCc2ccc(OC)cc2)c1C	ADAM10 inh 68.5 | ADAM10 confirm inactive | ADAM17 ctr inactive
O=C(COc1ccc(Br)cc1Br)NC(=O)NC1CCCC1	none
Cc1ccc(S(=O)(=O)/N=C(\N)Nc2nc(C)c3ccccc3n2)cc1	none
O=C(Cn1nc(C(F)F)cc1C(F)F)NNC(=S)Nc1ccc([N+](=O)[O-])cc1	ADAM10 inh 21.5 | ADAM10 confirm inactive | ADAM17 ctr inactive
CCOC(=O)C1CCN(C(=O)Cn2cc(C(=O)c3ccco3)c3ccccc32)CC1	ADAM10 inh 64 | ADAM10 confirm inactive | ADAM17 ctr inactive
CCc1ccc(N=Nc2ccc(O)c3[nH]cnc23)cc1	ADAM10 inh 24 | ADAM10 confirm inactive | ADAM17 ctr inactive
OC(c1ccc2c(c1)OCO2)c1ncc(-c2cccc(C(F)(F)F)c2)[nH]1 (centres undefined)	ADAM10 inh 20 | ADAM10 confirm inactive | ADAM17 ctr inactive
CCCCOc1ccc(CSCCNC(=S)Nc2ccccc2)cc1	none
COc1ccc([C@@H]2[C@@H]3C(=O)N(C(C)(C)C)C(=O)[C@@H]3[C@]3(Cc4ccccc4)C(=O)N(c4ccc(C)cc4)C(=O)N23)cc1	none
O=C(N[C@H]1C/C=C\C[C@H](CC(=O)N(CCO)Cc2ccccc2)C(=O)N[C@H](Cc2c[nH]c3ccccc23)COC1=O)OCC1c2ccccc2-c2ccccc21	none
CCOc1ccc(NC(=O)CN(C)C(=O)CSCc2cccc(C)c2)cc1OCC	ADAM10 inh 30.2 | ADAM10 confirm inactive | ADAM17 ctr inactive
O=S1(=O)C=CCN1Cc1cn(Cc2ccc(Cl)cc2)nn1	none (no result: FAS-TE inh)
O=C(CNCC1CCCO1)Nc1ccc([N+](=O)[O-])cc1C(=O)Nc1ccccc1F (centres undefined)	none
COC(=O)[C@]12C[C@H](CC(=O)NCCc3ccccc3OC)C(=O)N(Cc3ccc(Cl)cc3Cl)C1=C[C@H](C(C)(C)C)O[C@@H]2C	none (no result: FAS-TE inh)
Cn1nnc(NC(=O)c2ccc(C(C)(C)C)cc2)n1	ADAM10 inh 34.5 | ADAM10 confirm inactive | ADAM17 ctr inactive
Cc1ccccc1NC(=S)NCCc1c[nH]c2ccccc12	none
C[C@H]1[C@H](N(Cc2cccs2)Cc2cccs2)CC[C@@]23CCCN2C(=O)CCC[C@@H]13	none (no result: FAS-TE inh)
O=C(CCc1ccc(S(=O)(=O)NC2CCCCC2)cc1)N(Cc1ccccc1)Cc1ccccc1	ADAM10 inh 21.1 | ADAM10 confirm inactive | ADAM17 ctr inactive
COC(=O)[C@]12C[C@H](CC(=O)NCCC(C)C)C(=O)N(Cc3ccco3)C1=C[C@H](COCc1ccccc1)O[C@@H]2C	ADAM10 inh 52.9 (no result: FAS-TE inh) | ADAM10 confirm inactive | ADAM17 ctr inactive
CN1C(=O)C[C@@](C#N)(C(=O)N2CCCC2)[C@H]1c1ccccc1	none (no result: FAS-TE inh)
O=C(c1cc(F)ccc1F)N1CCCC(c2nc(-c3cccs3)no2)C1 (centres undefined)	none (no result: FAS-TE inh)
COc1ccc(CN(C)CC#Cc2ccccc2)c(OC)c1	none (no result: FAS-TE inh)
COC(=O)[C@]12C[C@H](CC(=O)N3CCN(C(=O)c4ccco4)CC3)C(=O)N(Cc3cccc4ccccc34)C1=C[C@H](C1CCCC1)O[C@@H]2C	ADAM10 inh 20.6 (no result: FAS-TE inh) | ADAM10 confirm inactive | ADAM17 ctr inactive
COc1ccc(-c2csc(NC(=O)c3c(OC)cccc3OC)n2)cc1	ADAM10 inh 30 | ADAM10 confirm inactive | ADAM17 ctr inactive
Cc1ccc(-c2cc(C(=O)NN=C/C=C/c3ccco3)[nH]n2)cc1C	ADAM10 inh 20.0 (no result: FAS-TE inh) | ADAM10 confirm inactive | ADAM17 ctr inactive
Cc1cccc(N2CCN(S(=O)(=O)c3ccc4c(c3)CC(=O)N4C)CC2)c1C	ADAM10 inh 21.4 | ADAM10 confirm inactive | ADAM17 ctr inactive
N#CNC(=Nc1cccc(F)c1)SCc1ccccc1F	ADAM10 inh 22.9 | ADAM10 confirm inactive | ADAM17 ctr inactive
